# Test results taken from PubChem BioAssay (Tox21).
# Values joined by “and” are separate entries in the source; they are usually repeats but may differ in a detail not shown here. Equal entries are not always repeated. Results filed as inconclusive are left out. Entries that show only a call come without a potency. More than one record can exist for a structure, and the calls need not agree. Active and inactive are the calls of the source. Unless noted, calls follow the shape of the dose curve; as a rule, active = well fitted curve in the direction sought with a large enough effect in the repeat runs; inconclusive = weak or mixed curves; inactive = no such curve, though single readings can be large; an effect the other way counts as inactive or inconclusive.
# Tests used:
# [1] = target: Androgen receptor (Homo sapiens) (UniProt P10275); experiment: qHTS assay to identify small molecule antagonists of the androgen receptor (AR) signaling pathway using the MDA cell line in the presence of 0.5 nM R1881 (AID 1259243); also: nearly all actives have a fitted effect of over 50% in size; also: potency is read from the fitted curve at half-maximal effect
# Chain of Androgen receptor (Homo sapiens) (P10275 whole entry, looked up): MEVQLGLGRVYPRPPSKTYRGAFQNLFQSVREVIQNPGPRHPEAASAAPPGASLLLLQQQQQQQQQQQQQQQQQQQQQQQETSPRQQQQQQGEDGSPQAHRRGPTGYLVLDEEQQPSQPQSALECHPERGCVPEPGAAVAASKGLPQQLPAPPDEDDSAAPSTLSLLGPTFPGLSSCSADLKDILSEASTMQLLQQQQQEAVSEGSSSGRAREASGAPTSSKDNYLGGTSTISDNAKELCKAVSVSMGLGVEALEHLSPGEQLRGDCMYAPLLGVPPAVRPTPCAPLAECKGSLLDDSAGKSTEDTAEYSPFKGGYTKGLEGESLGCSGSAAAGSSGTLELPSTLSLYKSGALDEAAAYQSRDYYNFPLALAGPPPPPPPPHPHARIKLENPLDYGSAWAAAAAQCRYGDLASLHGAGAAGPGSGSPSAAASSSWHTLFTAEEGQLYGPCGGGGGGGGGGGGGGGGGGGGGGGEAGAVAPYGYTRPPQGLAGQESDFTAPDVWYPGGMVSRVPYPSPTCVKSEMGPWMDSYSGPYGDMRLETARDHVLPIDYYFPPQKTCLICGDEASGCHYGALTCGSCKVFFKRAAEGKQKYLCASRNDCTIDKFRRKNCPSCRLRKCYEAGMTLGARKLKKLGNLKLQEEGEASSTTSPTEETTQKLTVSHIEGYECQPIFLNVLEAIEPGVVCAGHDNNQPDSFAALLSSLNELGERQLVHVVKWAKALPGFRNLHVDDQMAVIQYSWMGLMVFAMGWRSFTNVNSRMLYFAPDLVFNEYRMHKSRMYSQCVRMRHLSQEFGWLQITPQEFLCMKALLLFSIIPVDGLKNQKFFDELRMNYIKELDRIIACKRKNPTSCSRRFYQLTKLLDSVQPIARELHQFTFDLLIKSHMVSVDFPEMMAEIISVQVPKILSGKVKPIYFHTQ
# In short: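 We exposed MDA-kb2 cells to compounds under 0.5 nM R1881 stimulation for 16 hr at 37C and quantified MMTV-driven luciferase by luminescence.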
# [2] = target: Estrogen receptor (Homo sapiens) (UniProt P03372); experiment: qHTS assay to identify small molecule antagonists of the estrogen receptor alpha (ER-alpha) signaling pathway using the BG1 cell line in the presence of 0.1 nM 17-beta-estradiol (AID 1259244); also: nearly all actives have a fitted effect of over 50% in size; also: potency is read from the fitted curve at half-maximal effect
# Chain of Estrogen receptor (Homo sapiens) (P03372 whole entry, looked up): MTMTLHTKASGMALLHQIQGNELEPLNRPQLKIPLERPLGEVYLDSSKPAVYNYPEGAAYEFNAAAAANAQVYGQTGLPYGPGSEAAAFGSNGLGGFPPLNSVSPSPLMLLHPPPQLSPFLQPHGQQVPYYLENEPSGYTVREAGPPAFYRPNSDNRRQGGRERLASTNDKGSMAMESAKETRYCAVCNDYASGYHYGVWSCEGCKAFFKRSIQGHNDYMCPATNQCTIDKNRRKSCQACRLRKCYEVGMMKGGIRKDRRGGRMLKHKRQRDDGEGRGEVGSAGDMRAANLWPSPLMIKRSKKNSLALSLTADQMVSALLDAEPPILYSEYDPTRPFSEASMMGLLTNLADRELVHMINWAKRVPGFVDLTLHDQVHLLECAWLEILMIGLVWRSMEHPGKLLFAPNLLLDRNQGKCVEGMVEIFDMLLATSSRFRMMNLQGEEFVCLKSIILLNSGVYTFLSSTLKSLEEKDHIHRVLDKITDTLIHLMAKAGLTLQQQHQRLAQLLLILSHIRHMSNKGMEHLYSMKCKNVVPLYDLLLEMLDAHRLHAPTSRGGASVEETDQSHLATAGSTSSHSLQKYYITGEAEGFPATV
# In short: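 VM7Luc4E2; 4xERE-luciferase; 0.1 nM E2 final; 22 h co-incubation, 37C; ONE-Glo luminescence after 30 min at room temperature.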
# [3] = qHTS assay to identify small molecule HDAC inhibitors (AID 1259364);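 also: wild-type HCT-116 cells with endogenous class I/II HDAC activity; top concentration of the series differs between compounds; nearly all actives have a fitted effect of over 45% in size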
# In short: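 Relative class I and II HDAC activity is taken from the luminogenic signal in HCT-116 cells, with compound exposure 2 hr and reagent development 30 min at room temperature.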
# [4] = qHTS assay to identify small molecule HDAC inhibitors - cell viability counter screen (AID 1259365); also: series mostly up to about 92 µM; nearly all actives have a fitted effect of over 50% in size
# In short: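 Following a 2hr exposure of overnight-plated wild-type HCT-116 cells to DMSO-delivered compounds, CellTiter-Glo was added and luminescence recorded after 30min at room temperature.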
# [5] = qHTS assay to identify small molecule agonists of the sonic hedgehog signaling (Shh) pathway - cell viability counter screen (AID 1259366); also: nearly all actives have a fitted effect of over 50% in size; also: potency is read from the fitted curve at half-maximal effect
# In short: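 After a 4hr attachment at 37C, NIH/3T3 cells bearing an integrated Gli1-driven luciferase reporter were dosed with compounds. Treatment lasted 24hr, with the final hour including CellTiter-Fluor for a fluorescence viability measurement.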
# [6] = qHTS assay to identify small molecule antagonists of the sonic hedgehog signaling (Shh) pathway - cell viability counter screen (AID 1259367); also: nearly all actives have a fitted effect of over 55% in size; also: potency is read from the fitted curve at half-maximal effect
# In short: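 NIH/3T3-derived Gli1-Luc reporter cells, 2,000/well, plated 4 hr before compound addition, then stimulated with conditioned medium for 24 hr at 37C. Viability measured in the same wells by CellTiter-Fluor fluorescence, reagent added at 23 hr for 1 hr.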
# [7] = qHTS assay to identify small molecule agonists of the sonic hedgehog signaling (Shh) pathway (AID 1259368; calls by dose curve; also: nearly all actives have a fitted effect of over 15% in size; also: potency is read from the fitted curve at half-maximal effect)
# In short: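 Mouse fibroblast (NIH/3T3) reporter cells with stably integrated Gli1-Luc were treated 24 hr with compound; firefly luciferase luminescence served as the read-out.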
# [8] = target: Estrogen receptor beta (Homo sapiens) (UniProt Q92731); experiment: qHTS assay to identify small molecule agonists of the estrogen receptor beta (ER-beta) signaling pathway (AID 1259377; active = well fitted activation curve with a large enough effect in the signal ratio in the repeat runs, not every such curve was filed as active; the % refers to the signal ratio)
# Chain of Estrogen receptor beta (Homo sapiens) (Q92731 whole entry, looked up): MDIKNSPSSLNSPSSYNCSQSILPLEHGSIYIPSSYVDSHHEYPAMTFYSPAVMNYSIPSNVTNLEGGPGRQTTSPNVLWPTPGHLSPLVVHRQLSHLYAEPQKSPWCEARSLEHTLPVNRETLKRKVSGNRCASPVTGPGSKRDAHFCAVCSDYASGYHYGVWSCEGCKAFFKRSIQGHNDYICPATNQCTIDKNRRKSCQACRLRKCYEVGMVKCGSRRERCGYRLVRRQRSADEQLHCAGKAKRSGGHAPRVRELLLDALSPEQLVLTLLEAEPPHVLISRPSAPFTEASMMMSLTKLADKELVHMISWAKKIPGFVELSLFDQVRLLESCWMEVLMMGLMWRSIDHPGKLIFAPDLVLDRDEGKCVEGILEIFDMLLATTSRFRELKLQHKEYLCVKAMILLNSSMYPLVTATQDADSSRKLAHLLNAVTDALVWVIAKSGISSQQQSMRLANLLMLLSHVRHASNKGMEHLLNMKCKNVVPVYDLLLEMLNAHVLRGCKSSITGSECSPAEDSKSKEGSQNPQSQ
# In short: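 In HEK293T cells bearing a UAS-beta-lactamase reporter under ER-beta control, DMSO-delivered compounds were incubated for 16 hr at 37C. Activity was detected as fluorescence 2 hours after LiveBLAzer B/G FRET substrate addition.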
# [9] = qHTS assay to identify small molecule antagonists of the sonic hedgehog signaling (Shh) pathway (AID 1259369; calls by dose curve; also: nearly all actives have a fitted effect of over 45% in size; also: potency is read from the fitted curve at half-maximal effect)
# In short: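 Conditioned medium drives Shh signalling in 3T3Gli1-Luc cells; compounds in DMSO co-applied, 24hr at 37 C, then luciferase luminescence.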
# [10] = qHTS assay to identify small molecule phospholipidosis (PLD) inducers (AID 1259344; active = well fitted curve in the direction sought with a large enough effect; an effect the other way counts as inactive or inconclusive; also: potency is read from the fitted curve at half-maximal effect)
# In short: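 HepG2 cells, 900/well, treated with compound plus LipidTOX Red for 24 h at 37 C; amiodarone positive and DMSO negative controls. Fixed with paraformaldehyde/Hoechst, then high-content imaging scored LipidTOX pit count and integrated intensity per well and per cell.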
Structure (SMILES),Potency [1],Potency [2],Potency [3],Potency [4],Potency [5],Potency [6],Potency [7],Potency [8],Potency [9],Potency [10]
CN(C)CCN1CCN(c2cccc(Cl)c2)C1=O,inactive,inactive,inactive,inactive,inactive,inactive,inactive,inactive,,
CC(C)OC(=O)C(O)(CC(=O)O)CC(=O)O,inactive,inactive,inactive,inactive,inactive,inactive,inactive,,inactive,
FC(F)(F)c1cccc(Cl)c1,inactive,inactive,inactive,inactive,,,inactive,inactive,inactive,
Cc1ccc(C)cc1,inactive,inactive,inactive,inactive,,inactive,inactive,,inactive,
c1ccsc1,inactive,inactive,inactive,inactive,inactive,inactive,inactive,,,
Nc1ccc(C(=O)O)c(O)c1,inactive,,inactive,inactive,inactive,inactive,inactive,,inactive,inactive
Cc1cccc(C)c1NC(=O)c1ccc(N)cc1,inactive,inactive,inactive,,,,inactive,inactive,inactive,
Oc1c(I)cc(Cl)c2cccnc12,27.3 µM (active) and 26.6 µM (active),,inactive,inactive,inactive,inactive,38.5 µM (active),,,inactive
CCCc1ccc(OCC(=O)N2CCN(C(=O)COc3ccc(CCC)cc3OC)CC2)c(OC)c1,26.6 µM (active),29.8 µM (active),inactive,inactive,inactive,inactive,inactive,,,
COC1=C(OC)C(=O)C(CCCCCCCCCCO)=C(C)C1=O,29.8 µM (active),,inactive,,inactive,,inactive,,inactive,inactive
C=CC(=O)Nc1cc2c(Nc3ccc(F)c(Cl)c3)ncnc2cc1OCCCN1CCOCC1,7.5 µM (active),inactive,inactive,inactive,3.76 µM (active),7.5 µM (active),inactive,,1.68 µM (active),0.891 µM (active)
Cc1cc(C)c(/C=C2\C(=O)Nc3ccccc32)[nH]1,13.3 µM (active),inactive,,,inactive,inactive,inactive,,,inactive
CC(=O)OCC=C(C)C,inactive,inactive,inactive,inactive,inactive,inactive,inactive,inactive,inactive,
COc1c(C)c2c(c(O)c1C/C=C(\C)CCC(=O)OCCN1CCOCC1)C(=O)OC2,inactive,inactive,inactive,inactive,inactive,inactive,inactive,inactive,inactive,inactive
CCCCCCOC(=O)C(C)CC (configuration not stated),inactive,inactive,inactive,inactive,inactive,inactive,inactive,,inactive,
CC1(C)[C@@H](O)CC[C@]2(C)[C@H]3C(=O)C=C4[C@@H]5C[C@@](C)(C(=O)O)CC[C@]5(C)CC[C@@]4(C)[C@]3(C)CC[C@@H]12,inactive,inactive,inactive,inactive,,,inactive,inactive,inactive,inactive
COC(=O)Nc1nc2ccc(C(=O)c3ccccc3)cc2[nH]1,inactive,inactive,,inactive,inactive,3.35 µM (active),inactive,,,
Cc1c2ccccc2c(C)c2c1ccc1ccccc12,48.1 µM (active) and 27.3 µM (active),inactive and 4.33 µM (active),inactive,,inactive and 68.6 µM (active),inactive and 61.1 µM (active),inactive,,10.9 µM (active),
OC[C@H]1O[C@H](O[C@H]2O[C@H](CO)[C@@H](O)[C@H](O)[C@H]2O)[C@H](O)[C@@H](O)[C@@H]1O,inactive,,inactive,inactive,inactive,inactive,inactive,,inactive,
CC(CO)Oc1ccccc1 (configuration not stated),inactive,inactive,inactive,inactive,inactive,,inactive,inactive,inactive,
ClCCl,inactive,inactive,inactive,inactive,inactive,inactive,inactive,,inactive,
O=C(O)Cc1ccccc1Nc1c(Cl)cccc1Cl,inactive,inactive,inactive,inactive,inactive,inactive,inactive,,inactive,inactive
CC(=O)c1ccc(C(C)=O)cc1,inactive,,inactive,inactive,inactive,inactive,inactive,inactive,,
NC(=O)c1cccc([N+](=O)[O-])c1,inactive,inactive,inactive,inactive,inactive,inactive,inactive,inactive,inactive,
